# According to the supplement of paper PMC6555819:
# Columns and labels:
# Assay in all cases: PBM binding z-score (relative to random genomic background probes); higher = stronger binding; sequences stand for … in GC…GCGATTGACAGCGTAGAATGAAGG
# [1] = test system: RARb homodimer (NR concentration 270 nM)
# Procedure, shortened: (§1)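 Binding z-scores take random background probes as their reference. They come from custom Agilent 4×180K protein-binding microarrays incubated 1 h with ligand-free nuclear receptor dimers, with antibodies against each partner (one per run) detecting binding. Scanned fluorescence was regression-normalized.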
# [2] = test system: RARg:RXRa (NR concentration 270 nM, RXRa partner concentration 90 nM)
# Procedure, shortened: as §1
# [3] = test system: RARg homodimer (NR concentration 270 nM)
# Procedure, shortened: as §1
# [4] = test system: RXRa DBDmut IVT, anti-RXR (DBD mutation: RXRa K156A/R161A, NR concentration 90 nM)
# Procedure, shortened: as §1
# [5] = test system: RXRa homodimer (NR concentration 180 nM)
# Procedure, shortened: as §1
# [6] = test system: THRa:RXRa (NR concentration 90 nM, RXRa partner concentration 90 nM)
# Procedure, shortened: as §1
# [7] = test system: THRa homodimer (NR concentration 90 nM)
# Procedure, shortened: as §1
# [8] = test system: VDR homodimer (NR concentration 270 nM)
# Procedure, shortened: as §1
Sequence,PBM binding z-score [1],PBM binding z-score [2],PBM binding z-score [3],PBM binding z-score [4],PBM binding z-score [5],PBM binding z-score [6],PBM binding z-score [7],PBM binding z-score [8]
ACTAGCAGGACAAGTTTGGGTCACTCAAACAAAG,2.28,1.51,1.55,0.164,0.931,2.62,1.42,0.216
TCAGACAGGTGACGGTAACTCAGGTACGCAGTCG,0.517,0.188,0.328,0.683,0.84,0.492,0.00718,-0.0333
CCTACTGGGCCAAAAAGGTCATTGACGCCGATAA,4.4,4.59,4.36,0.774,4.9,3.02,0.658,2.4
CAAACTAGGGCAAGAGGTCAAAGTCCGCTTCCCG,5.19,6.21,5.15,1.74,6.17,3.87,1.23,3.3
CCGACTGGGGCAGAGGTTACCATACTCAGTACGA,1.64,1.81,1.16,0.0849,2.24,1.14,0.0259,0.131
TCATATAGATAATACAGGTGAAAGTCGGCATCTA,0.362,0.456,0.632,2.07,1.02,0.394,0.216,0.608
ACTAGCAGGCCAAGTTTGGGTCACACAAACAAAG,2.17,2.66,1.73,-0.304,1.44,2.67,1.04,0.103
TCAGATAGGTAAATGCTAGGTGAAAGTCCGATCT,0.292,0.258,0.0345,1.06,0.464,1.22,-0.0517,-0.287
AGAATGAGGTTATACGTAGATCAGGGACGAAAGT,0.962,1.77,1.35,1.87,2.14,2.39,0.878,1.06
TCTGCTAGGTCAAAGATGGTCAGCTAATCTGCTA,3.04,3.65,4.3,1.31,2.65,3.05,0.196,-0.234
ATCTCTAGGTAAAGATAGTTCAGTTAATGCAAAT,1.19,0.937,0.915,0.536,0.419,1.27,0.471,0.927
TCTTGTAGATCAACAGAAGGTTAAGAAAGATCGA,0.688,0.942,0.329,0.67,1.02,0.733,-0.701,-0.188
CCTACTGGGCCACGAAAGGTCATGGATTCAGTGA,4.94,5.28,4.71,-0.0305,6.03,3.97,1.17,1.35
GCAAGCAGGCCATTTGGGTCACTCAATGACGGGC,1.76,0.948,1.18,-0.0801,0.769,1.79,0.53,0.402
ATATGTAGGTTAAGGGTCATTGAGGTTGGTTCGC,4.17,4.87,3.36,1.89,6.28,3.55,2.06,4.8
ATATGTAGGTTAGCTGGTGTCATTCAGACTAGGC,0.884,0.888,0.979,0.243,0.936,2.52,-0.1,0.617
GCTAGTTGGTCAGTAAACGGTCACACACCGGTCG,2.63,1.5,1.33,-0.0327,0.347,0.155,-0.176,-0.361
CGAAAGAGGGCATGAGTTGATAGCAAATGCCGAT,1,1.76,1.96,1.67,1.27,0.416,-0.334,1.1
ATCTCTAGGTAAACAAGTTCAGTGAATGCCGAAC,1.51,0.719,1.05,1.09,0.385,1.33,0.65,2.69
CAAACTAGGTCACCGGAACGTCAAAGTCCGCATG,3.74,4.82,5.62,1.46,3.86,3.55,1.88,1.08
ACTTACGGGTCAACGAGATTATAGCACGCGTATA,2.96,5.12,4.89,2.05,5.72,2.67,0.499,1.35
CGTCCAAGGTCTATGCTAGGTCAGTGAAAGCATT,2.43,1.52,1.37,0.335,0.248,2.21,0.687,0.404
CCGACTGGGGCAAAGGTTACCATTCTCAGTACGA,2.08,3.4,1.6,0.683,3.26,1.66,-0.246,-0.419
ACTAGCAGGCCAAGTTTGGGTCACTCCAACAAAG,2.33,2.23,1.55,0.0144,0.704,2.47,1.05,0.157
CCGACTGGGGCAGAAAGGCTACCATACCATCCGG,0.243,-0.0591,-0.0697,-0.996,-0.122,-0.836,-0.539,-0.212
AGAACGGGGGCAATGAGTTGATAGCACGGGTGGC,1.83,2.87,2.43,3.17,2.3,2.45,1.33,5.08
CCTCCAAGGTCAGCAGGTCAGTGAAAGCGACGTG,4.97,6.12,6.45,2.04,4.21,3.74,2.14,1.55
CCTAACGGGTCAAGGTTATAGCACGGGTGGTACG,3.19,4.47,4.4,0.639,4.35,2.8,0.625,1.37
